# Calls of active or inactive are those of the source. Rule for the calls: active = hit-call score of the fitted dose curve at least 0.9, where 1 is the maximum; inactive = score below 0.9.
# Assays:
# Settings in all cases: mRNA level, 48 h; actives raise or lower the signal
# [1] = read-out: Apolipoprotein A-V (APOA5) gene, APOA5 (gene 116519); assay: LTEA_HepaRG_APOA5: Life Technologies and Expression Analysis (LTEA) Assay for Apolipoprotein A-V (APOA5) gene using HepaRG (AID 2283474)
# Summary of the method: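 Readout is APOA5 transcript level by qRT-PCR on Fluidigm dynamic arrays, normalized to three housekeeping genes. HepaRG cultures received chemicals for 48 h at up to 100 uM (half-log steps, 0.5% DMSO), with gain or loss scored relative to DMSO.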
# [2] = read-out: Apoptosis regulator Bcl-2 (Homo sapiens) (UniProt P10415); assay: LTEA_HepaRG_BCL2: Life Technologies and Expression Analysis (LTEA) Assay for Bcl-2 gene using HepaRG (AID 2283475);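 note: BCL2 transcript by TaqMan qRT-PCR normalised to ACTB GAPDH and POLR2A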
# Summary of the method: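 Expression change of BCL2 mRNA in HepaRG after 48 h dosing, quantified by TaqMan qRT-PCR against three endogenous controls. Concentration-response used eight points up to 100 uM, vehicle 0.5% DMSO.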
# [3] = read-out: Bcl-2 (BID) gene, BID (gene 637); assay: LTEA_HepaRG_BID: Life Technologies and Expression Analysis (LTEA) Assay for Bcl-2 (BID) gene using HepaRG (AID 2283476)
# Summary of the method: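 Gain or loss of BID expression is fitted relative to 0.5% DMSO vehicle. Human HepaRG liver cells received a 48 h chemical exposure over an eight-point concentration range.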
# [4] = read-out: Caspase-3 (Homo sapiens) (UniProt P42574); assay: LTEA_HepaRG_CASP3: Life Technologies and Expression Analysis (LTEA) Assay for cysteine-aspartic acid protease (CASP3) using HepaRG (AID 2283477)
# Summary of the method: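 Read-out is CASP3 mRNA level by TaqMan qRT-PCR in human HepaRG cells after 48 h chemical exposure. Eight half-log concentrations topping at 100 uM were tested in 0.5% DMSO; gain or loss was fitted relative to DMSO.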
# [5] = read-out: Cytochrome P450 (CYP24A1), CYP24A1 (gene 1591); assay: LTEA_HepaRG_CYP24A1: Life Technologies and Expression Analysis (LTEA) Assay for Cytochrome P450 (CYP24A1) using HepaRG (AID 2283478)
# Summary of the method: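 HepaRG, 48 h chemical exposure, 8-pt half-log CRC from 100 uM, 0.5% DMSO vehicle, duplicates. Endpoint: CYP24A1 mRNA by Fluidigm TaqMan qRT-PCR, normalized ACTB/GAPDH/POLR2A; gain/loss fit vs DMSO.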
# [6] = read-out: Cytochrome P450 (CYP1A2), CYP1A2 (gene 1544); assay: LTEA_HepaRG_CYP1A2: Life Technologies and Expression Analysis (LTEA) Assay for Cytochrome P450 (CYP1A2) using HepaRG (AID 2283479)
# Summary of the method: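 CYP1A2 transcript induction or loss, quantified by Fluidigm qRT-PCR against three housekeeping genes, was fitted bidirectionally against 0.5% DMSO controls. Human HepaRG cells received eight half-log concentrations from 100 uM over 48 h.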
# [7] = read-out: cysteine-aspartic acid protease (CASP8), CASP8 (gene 841); assay: LTEA_HepaRG_CASP8: Life Technologies and Expression Analysis (LTEA) Assay for cysteine-aspartic acid protease (CASP8) using HepaRG (AID 2283480)
# Summary of the method: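 Differentiated HepaRG cells in serum-free induction medium, 48 h exposure, eight-point half-log series from 100 uM in 0.5% DMSO, duplicates. CASP8 mRNA by qRT-PCR, normalized to ACTB, GAPDH, POLR2A; bidirectional fit versus DMSO.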
# [8] = read-out: Cytochrome P450 (CYP2B6), CYP2B6 (gene 1555); assay: LTEA_HepaRG_CYP2B6: Life Technologies and Expression Analysis (LTEA) Assay for Cytochrome P450 (CYP2B6) using HepaRG (AID 2283481)
# Summary of the method: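 HepaRG cells plated 48 h, switched to serum-free induction medium, then dosed 48 h (8 points, half-log from 100 uM, 0.5% DMSO). RNA isolated; CYP2B6 expression measured by qRT-PCR; gain or loss fitted relative to DMSO.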
# [9] = read-out: Cytochrome P450 2C19 (Homo sapiens) (UniProt P33261); assay: LTEA_HepaRG_CYP2C19: Life Technologies and Expression Analysis (LTEA) Assay for CYP2C19 using HepaRG (AID 2283482)
# Summary of the method: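 Transcript levels of CYP2C19 were quantified by qRT-PCR after HepaRG cells were treated for 48 hours with test chemicals up to 100 uM (eight half-log concentrations, 0.5% DMSO vehicle). Gain or loss of signal was fitted relative to DMSO.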
# [10] = read-out: CYP2C8 (gene 1558); assay: LTEA_HepaRG_CYP2C8: Life Technologies and Expression Analysis (LTEA) Assay for CYP2C8 using HepaRG (AID 2283483)
# Summary of the method: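 Differentiated HepaRG cells in serum-free induction medium exposed 48 h in duplicate to 8 half-log concentrations from 100 uM in 0.5% DMSO. CYP2C8 mRNA by qRT-PCR normalized to ACTB, GAPDH, POLR2A; bidirectional fit versus DMSO.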
# [11] = read-out: CYP2C9 (gene 1559); assay: LTEA_HepaRG_CYP2C9: Life Technologies and Expression Analysis (LTEA) Assay for CYP2C9 using HepaRG (AID 2283484)
# Summary of the method: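 Differentiated human HepaRG cells in serum-free induction medium were exposed 48 h to chemicals in 8-point half-log series from 100 uM (0.5% DMSO), in duplicate. CYP2C9 mRNA was measured by qRT-PCR, normalized to ACTB/GAPDH/POLR2A, with bidirectional fitting versus DMSO.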
# [12] = read-out: CYP2E1 (gene 1571); assay: LTEA_HepaRG_CYP2E1: Life Technologies and Expression Analysis (LTEA) Assay for CYP2E1 using HepaRG (AID 2283485)
# Summary of the method: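 Differentiated HepaRG cells were treated in duplicate for 48 h with chemicals in 0.5% DMSO, from 100 uM downward in half-log dilutions. RNA was then analysed by qRT-PCR for CYP2E1 induction or loss.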
# [13] = read-out: CYP4A11 (gene 1579); assay: LTEA_HepaRG_CYP4A11: Life Technologies and Expression Analysis (LTEA) Assay for CYP4A11 using HepaRG (AID 2283486)
# Summary of the method: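 HepaRG, 48 h chem exposure, 8 conc (100 uM top, half-log), 0.5% DMSO vehicle; qRT-PCR readout, housekeeping-gene normalized; bidirectional curve fit vs DMSO baseline.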
# [14] = read-out: Cytochrome P450 3A4 (Homo sapiens) (UniProt P08684); assay: LTEA_HepaRG_CYP3A4: Life Technologies and Expression Analysis (LTEA) Assay for CYP3A4 using HepaRG (AID 2283487)
# Summary of the method: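 Differentiated HepaRG cells in serum-free induction medium exposed in duplicate for 48 h to 8 half-log concentrations up to 100 uM in 0.5% DMSO. CYP3A4 mRNA measured by qRT-PCR normalized to ACTB, GAPDH and POLR2A; bidirectional fit versus DMSO.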
# [15] = read-out: DNA damage-inducible transcript 3 (DDIT3), DDIT3 (gene 1649); assay: LTEA_HepaRG_DDIT3: Life Technologies and Expression Analysis (LTEA) Assay for DNA damage-inducible transcript 3 (DDIT3) using HepaRG (AID 2283488)
# Summary of the method: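 Changes in DDIT3 transcript, in either direction relative to 0.5% DMSO vehicle, were quantified by TaqMan qRT-PCR after 48 h chemical exposure of HepaRG cells at 8 concentrations, maximum 100 uM.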
# [16] = read-out: Early growth response protein 1 (EGR1) transcription factor, EGR1 (gene 1958); assay: LTEA_HepaRG_EGR1: Life Technologies and Expression Analysis (LTEA) Assay for Early growth response protein 1 (EGR1) transcription factor using HepaRG (AID 2283490)
# Summary of the method: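 Differentiated HepaRG cells in serum-free induction medium exposed 48 hours, duplicate, to 8 half-log concentrations up to 100 uM in 0.5% DMSO. EGR1 mRNA measured by TaqMan qRT-PCR, normalized to ACTB, GAPDH, POLR2A; bidirectional fit versus DMSO.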
# [17] = read-out: Ezrin (EZR), EZR (gene 7430); assay: LTEA_HepaRG_EZR: Life Technologies and Expression Analysis (LTEA) Assay for Ezrin (EZR) using HepaRG (AID 2283491)
# Summary of the method: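 Differentiated human HepaRG cells, 48 h after plating, were exposed in serum-free induction medium for 48 hours to eight half-log concentrations up to 100 uM in 0.5% DMSO. EZR mRNA was measured by TaqMan qRT-PCR, normalized to ACTB, GAPDH and POLR2A, and fitted bidirectionally against DMSO.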
# [18] = read-out: Cytochrome P450 3A7 (Homo sapiens) (UniProt P24462); assay: LTEA_HepaRG_CYP3A7: Life Technologies and Expression Analysis (LTEA) Assay for CYP3A7 using HepaRG (AID 2283492)
# Summary of the method: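 Human HepaRG liver cells, 48 h post-plating, switched to serum-free induction medium and exposed in duplicate for 48 h. Dosing: 100 uM top, half-log dilutions, 8 points, 0.5% DMSO vehicle. Read-out: CYP3A7 mRNA, gain or loss fitted against DMSO baseline.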
# Apoptosis regulator Bcl-2 (Homo sapiens), sequence (P10415 whole entry, looked up): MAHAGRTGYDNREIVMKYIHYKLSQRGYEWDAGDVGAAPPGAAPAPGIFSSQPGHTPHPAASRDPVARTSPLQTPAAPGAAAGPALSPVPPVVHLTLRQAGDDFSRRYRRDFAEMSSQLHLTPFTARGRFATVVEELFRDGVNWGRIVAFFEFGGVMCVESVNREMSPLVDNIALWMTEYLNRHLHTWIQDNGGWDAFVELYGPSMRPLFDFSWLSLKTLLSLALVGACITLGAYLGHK
# Cytochrome P450 2C19 (Homo sapiens), sequence (P33261 whole entry, looked up): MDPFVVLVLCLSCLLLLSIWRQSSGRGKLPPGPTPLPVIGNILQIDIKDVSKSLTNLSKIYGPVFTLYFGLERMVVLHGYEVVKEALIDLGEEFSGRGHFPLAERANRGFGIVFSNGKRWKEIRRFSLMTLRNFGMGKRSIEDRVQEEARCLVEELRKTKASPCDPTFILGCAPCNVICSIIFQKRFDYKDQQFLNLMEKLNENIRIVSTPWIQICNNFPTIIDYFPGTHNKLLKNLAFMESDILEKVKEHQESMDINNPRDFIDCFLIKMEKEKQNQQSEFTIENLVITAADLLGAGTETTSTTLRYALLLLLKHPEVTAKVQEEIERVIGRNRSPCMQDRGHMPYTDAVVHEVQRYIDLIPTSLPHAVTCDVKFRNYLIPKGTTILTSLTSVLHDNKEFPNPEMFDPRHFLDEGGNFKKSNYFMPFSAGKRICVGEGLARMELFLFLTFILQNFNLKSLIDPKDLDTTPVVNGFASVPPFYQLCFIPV
# Cytochrome P450 3A4 (Homo sapiens), sequence (P08684 whole entry, looked up): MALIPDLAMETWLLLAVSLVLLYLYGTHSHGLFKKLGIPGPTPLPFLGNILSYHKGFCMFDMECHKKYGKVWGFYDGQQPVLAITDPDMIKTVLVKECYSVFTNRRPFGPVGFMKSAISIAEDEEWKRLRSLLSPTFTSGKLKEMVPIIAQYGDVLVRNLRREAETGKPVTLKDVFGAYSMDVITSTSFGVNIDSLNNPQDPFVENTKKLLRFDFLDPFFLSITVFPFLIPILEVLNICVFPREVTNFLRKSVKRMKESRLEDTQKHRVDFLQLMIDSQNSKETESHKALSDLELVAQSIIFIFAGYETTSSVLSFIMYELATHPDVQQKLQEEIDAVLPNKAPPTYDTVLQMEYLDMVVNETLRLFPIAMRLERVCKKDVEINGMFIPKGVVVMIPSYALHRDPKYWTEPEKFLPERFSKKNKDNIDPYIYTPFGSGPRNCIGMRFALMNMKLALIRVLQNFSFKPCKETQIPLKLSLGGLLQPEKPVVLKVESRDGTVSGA
# Caspase-3 (Homo sapiens), sequence (P42574 whole entry, looked up): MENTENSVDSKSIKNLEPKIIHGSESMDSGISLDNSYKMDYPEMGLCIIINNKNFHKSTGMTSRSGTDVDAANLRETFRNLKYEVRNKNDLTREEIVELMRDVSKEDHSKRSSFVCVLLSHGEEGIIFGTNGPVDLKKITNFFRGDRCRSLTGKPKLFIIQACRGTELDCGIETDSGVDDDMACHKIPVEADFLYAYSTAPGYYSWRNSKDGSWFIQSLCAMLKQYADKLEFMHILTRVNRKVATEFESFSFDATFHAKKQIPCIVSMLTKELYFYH
# Cytochrome P450 3A7 (Homo sapiens), sequence (P24462 whole entry, looked up): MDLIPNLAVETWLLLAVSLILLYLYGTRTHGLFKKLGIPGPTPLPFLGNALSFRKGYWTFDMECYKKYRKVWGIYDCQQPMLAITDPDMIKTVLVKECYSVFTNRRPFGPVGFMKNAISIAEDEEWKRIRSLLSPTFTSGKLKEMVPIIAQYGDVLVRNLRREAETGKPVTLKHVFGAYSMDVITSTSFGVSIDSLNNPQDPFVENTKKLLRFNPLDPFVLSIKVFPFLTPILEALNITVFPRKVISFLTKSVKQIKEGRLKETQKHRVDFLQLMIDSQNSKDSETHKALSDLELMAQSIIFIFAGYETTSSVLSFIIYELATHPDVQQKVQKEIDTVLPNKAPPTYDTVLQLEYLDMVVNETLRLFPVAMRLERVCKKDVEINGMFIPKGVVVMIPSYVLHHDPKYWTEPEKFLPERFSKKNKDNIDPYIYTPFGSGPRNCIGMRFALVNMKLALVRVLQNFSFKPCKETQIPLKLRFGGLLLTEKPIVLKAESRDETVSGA
compound,measurement,setting,value
c1cc[n+]2c(c1)-c1cccc[n+]1CC2,outcome,[1],inactive
same,outcome,[2],inactive
same,outcome,[3],inactive
same,outcome,[4],inactive
same,outcome,[5],inactive
same,AC50,[6],12.4 µM (active)
same,outcome,[7],inactive
same,outcome,[8],inactive
same,outcome,[9],inactive
same,outcome,[10],inactive
same,outcome,[11],inactive
same,outcome,[12],inactive
same,outcome,[13],inactive
same,outcome,[14],inactive
same,outcome,[15],inactive
same,outcome,[16],inactive
same,outcome,[17],inactive
same,outcome,[18],inactive

# Reference: PubChem BioAssay (EPA / NIEHS)
